Test results taken from PubChem BioAssay (NCI).
The panel holds about 83,000 compounds, 20% with a hit somewhere; the sample as a whole holds those more often.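 For each line, cells grew in 96-well plates with the test compound present at a single concentration for 48 hours.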 The source made the active and inactive calls. The calls were made as follows: active = growth percent below 10; inactive = the rest.

The compounds below were run on HS 578T breast (assay: NCI-60 one-dose screen, 48 h (100 = growth as untreated, 0 = no growth, -100 = all killed)). Conditions: 10 µM unless noted.
With Cc1cccc(NC(=O)CCc2ccc(N3C(N)=NC(N)=NC3(C)C)cc2)c1 the growth was 91.4% (inactive).
COc1cc(/C=C/C(=O)c2c(C)[n+]([O-])c3ccccc3[n+]2[O-])ccc1O was tested, and the growth was 99.4% (inactive).
With CCC1CN2C(=N1)c1ccccc1-c1cc(Cl)ccc12 (stereo not drawn) the growth was 89.1% (inactive).
CC(C(C(=O)N1CCCCC1)N1CCCCC1)N1CCCCC1 (stereo not drawn) was tested, and the growth was 103% (inactive).
In the case of NC(CSC(c1ccccc1)(c1ccccc1)c1ccc(F)cc1)C(=O)O (stereo not drawn), the growth is reported as 16.9% (inactive).
In the case of CS(=O)(=O)OCC(COS(C)(=O)=O)C(c1ccccc1)c1ccccc1, the growth is reported as 104% (inactive).
For S=c1ssnc1-c1ccccn1, the growth was -7.73% (active).
For O=C(Cn1c2ccccc2c2ccncc21)N/N=C/c1cc(O)c(O)c(O)c1, the growth was 105% (inactive).
CN(C)c1ccc(/C=N/N=C(N)N)cc1 was tested, and the growth was 78.2% (inactive).
In the case of O=C(O)c1cc2ccccc2cc1Nc1ccccc1, the growth is reported as 121% (inactive).
In the case of O=C(Nc1ccccc1Cl)c1c[nH]c(=O)c(-c2ccc(N3CCCOC4(CC4)C3)cc2)c1, the growth is reported as 87.3% (inactive).
Clc1ccc2c(c1)nnn1c3ncccc3c(Br)c21 was tested, and the growth was 16.7% (inactive).
With Cc1nssc1=S the growth was 98.3% (inactive).
In the case of FC(F)(F)c1cn(CC2CNC2)c2ncnc(Cl)c12, the growth is reported as 105% (inactive).
CN1CCN(Cn2nc(-c3cc(Cl)cc(Cl)c3Cl)n(/N=C/c3ccc(Cl)cc3)c2=S)CC1 was tested, and the growth was 112% (inactive).
In the case of NC(N)=N/N=C/c1ccc([N+](=O)[O-])cc1, the growth is reported as 86.5% (inactive).
With CC1=C2C(=C[C@@](C)(CO)[C@@H]2OC(=O)N(C)CCN(C)C(=O)OC(C)(C)C)C(=O)[C@](C)(O)C12CC2 the growth was 93.9% (inactive).
For Nc1nc(=S)ss1, the growth was 98.2% (inactive).
In the case of COC(=O)c1oc2c(C(C)=O)c(OCCN3CCCCC3)ccc2c1C, the growth is reported as 107% (inactive).
With Cc1cc[n+](CCCC[n+]2ccc(C)cc2)cc1 the growth was 104% (inactive).

What follows are compounds tested on NCI/ADR-RES ovarian in the same assay as above. Conditions: 10 µM unless noted.
In the case of CCOc1ccc(NC(=O)Nc2cc(C(C)C)ccc2C)cc1, the growth is reported as 58.7% (inactive).
With NS(=O)(=O)c1ccc(-n2nc(-c3ccc(Cl)cc3)ccc2=O)cc1 the growth was 68.4% (inactive).
COC(OC)C1(c2ccccc2)NC(=O)NC1=O (stereo not drawn) was tested, and the growth was 116% (inactive).
CC1=C[S+](c2ccccc2)c2cccc3cc4ccccc4c1c23 (stereo not drawn) was tested, and the growth was 27% (inactive).
In the case of O=C(Nc1ccccc1F)Nc1ccccc1Cl, the growth is reported as 88.9% (inactive).
For O=C(C[n+]1ccccc1Cl)c1ccc2c(c1)CCCC2, the growth was 109% (inactive).
In the case of COc1cc(-c2nc3sc(C)cn3c2/C=C2\C(=O)Nc3ccccc32)c(Br)c(OC)c1OC, the growth is reported as 22.9% (inactive).
For CC1(C)N=C(N)N=C(N)N1c1cccc(CCCCc2ccccc2)c1, the growth was 90.3% (inactive).
In the case of COc1ccc(/C=C2\CS(=O)(=O)C/C(=C\c3ccc(OC)cc3)C2=O)cc1, the growth is reported as 10.5% (inactive).
In the case of CN1CCN(CC(O)COc2c(Br)c(Br)c(Br)c3c2OC(C)(C)C3)CC1 (stereo not drawn), the growth is reported as 64.5% (inactive).
For CC1(C)N=C(N)N=C(N)N1c1ccc(OCC(=O)Nc2ccccc2)c(Cl)c1, the growth was 102% (inactive).
In the case of COc1ccc2c(c1)nnc1c3cccnc3[nH]c21, the growth is reported as 13.8% (inactive).
For CC(=O)N[C@@H](CNC(=O)c1cc(NC(=O)c2cc(NC(=O)c3cc(NC(=O)c4nccn4C)cn3C)cn2C)cn1C)CC(=O)Nc1cn(C)c(C(=O)Nc2cc(C(=O)Nc3cc(C(=O)Nc4cc(C(=O)NCCCN(C)CCCNC(=O)c5cccc(C(=O)O)c5)n(C)c4)n(C)c3)n(C)c2)n1, the growth was 87.4% (inactive).
Nc1ccc(S(=O)(=O)Nc2cc(I)cc(I)c2)cc1 was tested, and the growth was 97.5% (inactive).
In the case of Nc1nc2ccc(CNc3ccc(C(=O)NC(CC(=O)O)C(=O)O)cc3)cc2c(=O)[nH]1 (stereo not drawn), the growth is reported as 33% (inactive).
For Cc1cn(C2CC(F)C(CO)O2)c(=O)[nH]c1=O (stereo not drawn), the growth was 86.5% (inactive).
With CN(C)C(=O)Nc1nc2cc(Cl)c(Cl)cc2[nH]1 the growth was 3.19% (active).
Cc1cccc(NC(=O)CCc2ccc(N3C(N)=NC(N)=NC3(C)C)cc2)c1 was tested, and the growth was 95.6% (inactive).
In the case of COc1cc(/C=C/C(=O)c2c(C)[n+]([O-])c3ccccc3[n+]2[O-])ccc1O, the growth is reported as 104% (inactive).
In the case of CCC1CN2C(=N1)c1ccccc1-c1cc(Cl)ccc12 (stereo not drawn), the growth is reported as 21.3% (inactive).
In the case of CC(C(C(=O)N1CCCCC1)N1CCCCC1)N1CCCCC1 (stereo not drawn), the growth is reported as 112% (inactive).
NC(CSC(c1ccccc1)(c1ccccc1)c1ccc(F)cc1)C(=O)O (stereo not drawn) was tested, and the growth was 37.5% (inactive).
CS(=O)(=O)OCC(COS(C)(=O)=O)C(c1ccccc1)c1ccccc1 was tested, and the growth was 99% (inactive).
For S=c1ssnc1-c1ccccn1, the growth was 48.4% (inactive).
In the case of O=C(Cn1c2ccccc2c2ccncc21)N/N=C/c1cc(O)c(O)c(O)c1, the growth is reported as 103% (inactive).
For CN(C)c1ccc(/C=N/N=C(N)N)cc1, the growth was 50.5% (inactive).
In the case of Cc1cc2c(cc1C)N(C(=O)CCl)CCN2C(=O)CCl, the growth is reported as -49.7% (active).
With O=C(O)c1cc2ccccc2cc1Nc1ccccc1 the growth was 93% (inactive).
For O=C(Nc1ccccc1Cl)c1c[nH]c(=O)c(-c2ccc(N3CCCOC4(CC4)C3)cc2)c1, the growth was 60.6% (inactive).
For Clc1ccc2c(c1)nnn1c3ncccc3c(Br)c21, the growth was 85.8% (inactive).
For Cc1nssc1=S, the growth was 96.6% (inactive).
In the case of FC(F)(F)c1cn(CC2CNC2)c2ncnc(Cl)c12, the growth is reported as 102% (inactive).
With CN1CCN(Cn2nc(-c3cc(Cl)cc(Cl)c3Cl)n(/N=C/c3ccc(Cl)cc3)c2=S)CC1 the growth was 96.6% (inactive).
In the case of NC(N)=N/N=C/c1ccc([N+](=O)[O-])cc1, the growth is reported as 78.5% (inactive).
CC1=C2C(=C[C@@](C)(CO)[C@@H]2OC(=O)N(C)CCN(C)C(=O)OC(C)(C)C)C(=O)[C@](C)(O)C12CC2 was tested, and the growth was 10.7% (inactive).
In the case of Nc1nc(=S)ss1, the growth is reported as 104% (inactive).
In the case of COC(=O)c1oc2c(C(C)=O)c(OCCN3CCCCC3)ccc2c1C, the growth is reported as 95.5% (inactive).
In the case of Cc1cc[n+](CCCC[n+]2ccc(C)cc2)cc1, the growth is reported as 97.8% (inactive).
